CYP2C19 inhib: human CYP2C19 inhibition. P33261. CYP2C19 Supersomes, luciferin-H EGE luminescence, 30 min. inhibition, % at 5 µM. 96,000 compounds, 21% hits. AID 778;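 active = CYP2C19 inhibition above a set limit at 5 µM in the primary screen, cut at about 50% in these data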;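 note: plate controls were negative control wells for no effect and 2.5 mM tranylcypromine positive control for full effect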
CYP2C9 activ: CYP2C9 (human) activation | AID 1024 | activation factor at 5 µM | P11712 | recombinant CYP2C9, luciferin-H conversion, luminescence; hits give high values; factor 1 = untreated enzyme, 0 = blocked | 96,000 compounds, 1.4% hits;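 active = activation factor of 2 or more for CYP2C9 at a 5 µM dose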;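 note: 0 = sulfaphenazole-blocked wells and 1 = vehicle-only wells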
Target sequence (P11712 whole entry, looked up): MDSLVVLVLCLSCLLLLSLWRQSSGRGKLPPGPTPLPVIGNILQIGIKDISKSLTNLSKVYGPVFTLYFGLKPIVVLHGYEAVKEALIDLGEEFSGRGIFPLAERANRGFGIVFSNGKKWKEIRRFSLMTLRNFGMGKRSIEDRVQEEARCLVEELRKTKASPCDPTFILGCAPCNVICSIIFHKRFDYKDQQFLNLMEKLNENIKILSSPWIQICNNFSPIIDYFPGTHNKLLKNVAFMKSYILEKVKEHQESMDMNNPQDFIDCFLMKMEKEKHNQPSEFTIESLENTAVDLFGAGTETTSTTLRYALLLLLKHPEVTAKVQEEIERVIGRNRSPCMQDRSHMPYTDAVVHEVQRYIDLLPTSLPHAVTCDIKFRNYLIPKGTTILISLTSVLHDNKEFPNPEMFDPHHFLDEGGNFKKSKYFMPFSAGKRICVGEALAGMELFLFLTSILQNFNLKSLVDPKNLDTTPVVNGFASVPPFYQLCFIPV
CYP2C19 activ: activators of human cytochrome P450 2C19; recombinant CYP2C19, luciferin-H EGE luminescence; hits give high values; 0 = fully inhibited enzyme, 1 = untreated enzyme; activation factor at 5 µM; 96,000 tested, under 10 active;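 active = activation factor of at least 2 at 5 µM in the primary screen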;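 note: 0 = wells with 2.5 mM tranylcypromine and 1 = vehicle-only wells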
CYP2C9 inh: inhibitors of human CYP2C9. inhibition, % at 5 µM. P11712. CYP2C9 Supersomes, luciferin-H conversion, luminescence. AID 777. 96,000 compounds, 20% hits;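 active = blocking of liver enzyme CYP2C9 beyond about 50% at 5 µM, limit read from the data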
PTK2B oligo ant: Pyk2 (human) oligomerization antagonism | 99,000 compounds, 0.83% hits | Q293 cells, Pyk2 FERM NanoBiT luminescence; hits give low values | z-score (the deposit names both 25 µM and 10 µM);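 active = Z-score of -3 or lower, scaled per plate to the spread of control and sample wells; inactive = z-score above -3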;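 note: negative z-score means lost luminescence so less FERM oligomerization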
Starred values were filed as active, the others as inactive; . = not tested or not shown. In the library only some 28% were active in any assay of this set; here they are far more common.

SMILES	CYP2C19 inhib	CYP2C9 activ	CYP2C19 activ	CYP2C9 inh	PTK2B oligo ant
CCCOc1ccc(OCCSc2ncccn2)cc1	47	0.5	0.5	50*	-0.52
CCO/C(C)=C1\N=C(c2ccc(Cl)cc2)OC1=O	0	1	1	0	0.54
COC(=O)c1[nH]c2ccc(Cl)cc2c1NC(=O)CN1CCc2cc(OC)c(OC)cc2C1	87*	0.1	0.1	89*	-1
O/N=C1\CC/C(=N\O)c2nn(-c3ccc(Cl)cc3Cl)nc21	-9	0.8	1.1	16	-2.7
Cc1cccc(C(=O)NN(C)c2nc(-c3ccccc3)nnc2C(F)(F)F)c1	2	1	1	2	1
COc1ccc(OC)c(CNC(=O)CCN2C(=O)COc3ccccc32)c1	70*	1.3	0.3	-34	1.5
COCc1cc(C)nc(SCC(=O)N2CCC(C)CC2)c1C#N	49	0.9	0.5	7	0.01
Cc1cc(C)cc(OCc2nc3ncc(Br)cc3[nH]2)c1	.	.	.	.	-0.01
COc1ccccc1N1CCN(C(=O)c2cc3cc(Br)ccc3oc2=O)CC1	59*	0.9	0.4	14	.
COc1ccccc1CNc1nc2nc(C)c(Cl)c(=O)n2[nH]1	2	0.4	1	61*	-0.33
Cc1c(C(=O)c2no[n+]([O-])c2C(=O)c2cnn(C)c2C)cnn1C	38	0.7	0.6	27	-0.26
O=C(NCc1ccco1)C(c1ccccc1)N(Cc1ccccc1)C(=O)Cn1nnc2ccccc21 (stereo not drawn)	.	.	.	.	-4.1*
Cc1cc(NC(=O)C2CCCCC2)n(-c2nc3ccccc3[nH]2)n1	31	0.3	0.7	71*	-0.54
COc1cc(NC(=O)c2cccs2)c(C(=O)OCC(=O)NCc2ccco2)cc1OC	27	0.2	0.7	82*	-0.79
O=C(NC1CCCCCC1)c1cc(S(=O)(=O)N2CCOCC2)ccc1N1CCCCC1	3	0.9	1	5	-1.3
CC(=O)c1cc(CN2C(=O)c3ccccc3C2=O)cs1	96*	0.8	0	20	1.6
O=C(c1ccc(Br)o1)N1CCN=C1SCc1cccnc1	89*	0.4	0.1	64*	.
Cc1[nH]c(=O)[nH]c(=O)c1CSc1nnc([C@H](CC(C)C)NC(=O)OC(C)(C)C)o1	4	0.9	1	8	0.64
Cc1ccc(NC(=S)N2CCC(c3nc4ccccc4s3)CC2)cc1	32	0.4	0.7	57*	0.96
COC(=O)c1ccc(C(=O)OC)c(NC(=O)COC(=O)CC2CC3CCC2C3)c1 (stereo not drawn)	31	0.6	0.7	38	-0.49
Brc1c(CSc2nc3ccccc3o2)nc2ncccn12	64*	1.3	0.4	-31	1.7
O=C(Nc1cccnc1)C(Cc1ccccc1)n1cccc1 (stereo not drawn)	30	0.6	0.7	36	.
O=C(c1ccco1)N1CCN(C(=O)C2CCN(S(=O)(=O)c3cccs3)CC2)CC1	1	1	1	-3	0.02
C=CCn1c(CCNC(=O)c2cccs2)nnc1SCC(=O)c1cccc([N+](=O)[O-])c1	4	1	1	-5	0.54
O=C(NC1CCCCCC1)c1cccc(N2CCCC2=O)c1	57*	0.6	0.4	37	3.1
SMILES	CYP2C19 inhib	CYP2C9 activ	CYP2C19 activ	CYP2C9 inh	PTK2B oligo ant
COc1ccc(C(=O)Cn2c(N3CCOCC3)nc3ccccc32)cc1OC	-16	1.1	1.2	-6	.
Cn1c(SCC(=O)Nc2ccc3nc(SCC(=O)N4CCCC4)sc3c2)nnc1-c1ccc(N)cc1	16	0.6	0.8	38	-0.7
CSCCC(NC(N)=O)C(=O)NCc1ccccc1Cl (stereo not drawn)	4	1.3	1	-33	0.83
COC(=O)c1sc(NC(=O)COc2ccccc2OC)nc1C	30	0.3	0.7	67*	-0.32
COc1ccc(OC)c(NC(=O)CN(c2ccc(OC)c(Cl)c2)S(C)(=O)=O)c1	39	0.4	0.6	63*	-1.9
O=C(CCS(=O)(=O)c1cccc2nsnc12)NCc1ccccc1Cl	35	1	0.7	-4	-0.22
CC1(C)CC(=O)C=C(OC(=O)c2ccc(Cl)cc2)C1	18	0.5	0.8	53*	0.65
CCn1c(SCC(=O)Nc2cccc(C(C)=O)c2)nnc1C(C)C	9	0.9	0.9	11	0.35
O=C(CSc1nnc(-c2cnccn2)n1Cc1ccco1)c1ccc2ccccc2c1	4	0.5	1	54*	-0.1
Cc1cccc(C)c1OCC(O)CN1CCC(CN2C(=O)c3cccc4cccc(c34)C2=O)CC1 (stereo not drawn)	55*	0.4	0.4	58*	0.31
CCN(CC)C(=O)c1oc2ccc(S(=O)(=O)N3CCCCCC3)cc2c1C	51*	0.7	0.5	28	-0.56
CCOc1ccccc1NC(=O)CCN1CCN(S(=O)(=O)c2ccc(Br)cc2)CC1	63*	0.6	0.4	36	-0.15
O=C(CSc1nc(-c2ccco2)cc(C(F)(F)F)n1)NCCCn1ccnc1	91*	0	0.1	96*	.
c1ccc(-c2noc(COc3ccc4c(c3)OCO4)n2)cc1	-11	1.2	1.1	-17	-0.68
CCN(CC)c1nc2ccccc2nc1C(C#N)C(=O)NCCc1ccccc1 (stereo not drawn)	13	0.5	0.9	54*	-0.09
Nc1c(-c2ccc(Cl)cc2)cnc2ncnn12	38	0.9	0.6	12	1.8
COCCNC(=O)CN(C(=O)CCC(=O)Nc1cc(C)on1)c1cccc(C)c1C	57*	0.6	0.4	41	-0.51
CCn1c2ccccc2c2cc(NC(=O)COC(=O)C3CCC(=O)N3)ccc21 (stereo not drawn)	27	2.1*	0.7	-107	1.2
Cc1ccc(N(CC(O)Cn2c3ccccc3c3ccccc32)S(C)(=O)=O)cc1 (stereo not drawn)	94*	0	0.1	96*	0.55
CC1CN(c2cc(=O)n(-c3ccccc3)c(=O)[nH]2)CC(C)O1 (stereo not drawn)	-10	0.9	1.1	8	.
Cc1ccccc1NC(=O)C1CCCN(S(=O)(=O)c2c(C)noc2C)C1 (stereo not drawn)	9	1	0.9	2	0.14
COc1ccccc1NC(=O)N1CCCC1C(=O)NC12CC3CC(CC(C3)C1)C2 (stereo not drawn)	10	1.1	0.9	-14	-0.65
O=C(OCC(=O)N1CCCc2ccccc21)C1CCN(S(=O)(=O)c2cccs2)CC1	31	0.9	0.7	11	0.91
COc1cc(C(=O)NCCOc2cc(C)cc(C)c2)c(Br)c(OC)c1OC	86*	1.1	0.1	-8	-1.5
CCOc1ccc(C2NC(=O)C(C#N)=C(S)N2c2ccc(C)cc2)cc1OC (stereo not drawn)	-1	0.5	1	47	0.78

Screening results: PubChem BioAssay, Sanford-Burnham Center for Chemical Genomics
